The whole screen tested about 37,000 compounds, of which about 290 (0.78%) were called active. About 10% were inconclusive and are not listed.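 How the source made its calls: active means mean inhibition of at least 10% in the main channel, exceeding the control channel by a set limit; inconclusive means inhibition of 10% or more but channel gap under a set limit; inactive means mean inhibition below 10%.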 Only a selection was taken, and actives are over-represented in it overall.
Assay: DUX4 transcriptional activity inhibition in cells – 293T cells, Gaussia and Italica luciferase, primary screen (AID 1224904);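 on activity change, negative = inhibition: 0% = median of neutral control wells and -100% = median of positive control wells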
Conditions: 293T-iDUX4 ZSCAN4-Gaussia luciferase reporter, 24 h, stronger effect = lower value, concentration not given here; for Gaussia minus Italica difference: measured here: selective DUX4 reporter inhibition
[1] = measured here: Italica tet-on control reporter

SMILES	activity change, negative = inhibition	activity change, negative = inhibition [1] [%]	Gaussia minus Italica difference [%]
CC(C)CC#Cc1ccc([C@@H]2[C@@H](CO)N3C(=O)CN(C(=O)c4cnccn4)C[C@@H]23)cc1	-2.25% (inactive)	4.38	-6.63
CCCNC(=O)N1C[C@@H](C)[C@@H](OC)CN(C)C(=O)c2ccc(NC(=O)C3CCC3)cc2OC[C@@H]1C	-2.74% (inactive)	-2.2	-0.535
COc1ccc(NC(=O)Nc2ccc3c(c2)[C@@H]2C[C@@H](CC(=O)NCc4ccncc4)O[C@@H](CO)[C@@H]2O3)cc1	-2.23% (inactive)	2.02	-4.25
CCCNC(=O)Nc1ccc2c(c1)C(=O)N(C)[C@@H]1CC[C@@H](CC(=O)NC)O[C@H]1CO2	5.07% (inactive)	8.03	-2.97
CNC(=O)C[C@H]1CC[C@@H]2[C@H](COc3ccc(NC(=O)Nc4ccc(F)c(F)c4)cc3C(=O)N2C)O1	-0.979% (inactive)	-3.84	2.86
CCCNC(=O)N(C)C[C@@H]1Oc2ncc(C#CCc3ccccc3)cc2C(=O)N([C@@H](C)CO)C[C@H]1C	5.53% (inactive)	3.94	1.6
CC(C)[C@@H]1COCn2nncc2CCCC(=O)N1	-6.02% (inactive)	7.14	-13.2
COc1ccccc1CN1CC[C@@H]2[C@@H](CO)Nc3ccc(C#Cc4ccccc4)cc3[C@@H]21	-0.512% (inactive)	16	-16.5
C[C@@H](NC(=O)[C@@H]1[C@@H](CO)[C@@H]2Cn3c(ccc(C4=CCCCC4)c3=O)[C@@H]2N1C)c1ccccc1	3.54% (inactive)	1.39	2.15
Cc1ccccc1-c1ccc(C2[C@@H]3CN(C(=O)C4CCCCC4)C[C@H]2N3)cc1 (some centres not stated)	-6.47% (inactive)	-0.357	-6.12
CN1C(=O)c2cc(NC(=O)c3ccc(Cl)cc3)ccc2OC[C@@H]2O[C@@H](CC(=O)O)CC[C@H]21	3.27% (inactive)	2.43	0.834
C[C@H]1CN([C@@H](C)CO)C(=O)c2c(c3ccccc3n2C)-c2ccccc2CO[C@H]1CN(C)Cc1ccc2c(c1)OCO2	3.62% (inactive)	-0.444	4.06
CCCNC(=O)N1C[C@@H]2[C@H](c3ccccc31)[C@@H](CO)N2C(=O)NC(C)C	-3.62% (inactive)	0.166	-3.78
CN1C(=O)c2cc(NC(=O)c3ccc(F)c(F)c3)ccc2OC[C@H]2O[C@@H](CC(=O)N3CCCCC3)CC[C@H]21	-2.75% (inactive)	-1.85	-0.906
C[C@@H]1CN([C@@H](C)CO)C(=O)c2c(c3ccccc3n2C)-c2ccccc2CO[C@@H]1CN(C)S(=O)(=O)c1cccs1	10.1% (inactive)	4.92	5.19
COCC(=O)N(C[C@H]1N[C@H](CO)[C@H]1c1ccc(C2=CCCCC2)cc1)C(C)C	2.12% (inactive)	3.71	-1.6
O=C(CN1CCOCC1)N1CCCCN2[C@H](CO)[C@H](c3ccc(Br)cc3)[C@H]2C1	9.07% (inactive)	-4.46	13.5
CCC(=O)Nc1ccc2c(c1)C(=O)N(C)C[C@H](OC)[C@@H](C)CN(Cc1nccs1)[C@H](C)CO2	-5.35% (inactive)	4.67	-10

SMILES	activity change, negative = inhibition	activity change, negative = inhibition [1] [%]	Gaussia minus Italica difference [%]
OC[C@H]1[C@@H](c2ccc(C#CC3(O)CCCC3)cc2)[C@H]2CN(Cc3cncnc3)CCCCN21	13.2% (inactive)	12.8	0.35
CN(C)c1ccc2c(c1)[C@H]1C[C@H](CC(=O)O)O[C@H](CO)[C@H]1O2	1.12% (inactive)	6.76	-5.64
COc1ccccc1-c1ccc2n(c1=O)C[C@@H]1[C@@H](CO)[C@H](C(=O)NCc3ccccc3Cl)N[C@H]21	-0.143% (inactive)	-7.51	7.37
CN1CCN(C(=O)C[C@@H]2CC[C@@H]3[C@H](COC[C@H](O)CN3CC3CCOCC3)O2)CC1	7.66% (inactive)	11.6	-3.98
COCCN(C[C@H]1[C@@H](c2ccccc2)[C@H](CO)N1C(=O)C1CCC1)C(C)=O	-2.05% (inactive)	5.46	-7.51
CN(C)CC#Cc1ccc([C@@H]2[C@H](CO)N3CCCCN(C(=O)Nc4ccc(F)cc4)C[C@@H]23)cc1	15.2% (inactive)	5.12	10.1
N#C[C@@H]1[C@@H](c2ccc(C#Cc3cccc(F)c3)cc2)[C@H](CO)N1C(=O)C1CCOCC1	1.6% (inactive)	1.95	-0.348
C[C@@H]1CN([C@@H](C)CO)C(=O)c2c(c3ccccc3n2C)-c2ccccc2CO[C@H]1CN(C)C(=O)C1CC1	7.74% (inactive)	14.6	-6.9
C[C@@H]1CC=CC[C@H](c2ccc(F)cc2)NC(=O)[C@@H](Cc2ccccc2)N(C)C(=O)c2ccccc2O1 (mixture of isomers)	-2.82% (inactive)	-1.88	-0.938
CCCC(=O)Nc1ccc2c(c1)C(=O)N(C)[C@@H]1CC[C@H](CC(=O)NCCN3CCCCC3)O[C@@H]1CO2	-1.36% (inactive)	5.24	-6.6
CN1c2ccc(-c3ccccc3F)cc2[C@@H]2[C@@H](CCN2C(=O)CN2CCOCC2)[C@H]1CO	0.948% (inactive)	9.9	-8.96
CO[C@@H]1CC[C@@H]2CCOc3c(C#N)cccc3C(=O)N(C)C[C@@H](C)C(=O)N(C)C[C@@H]1O2	-3.12% (inactive)	-1.5	-1.62
CN(C)C(=O)[C@@H]1[C@@H](CO)[C@@H]2Cn3c(cccc3=O)[C@H]1N2CC1CCCCC1	-1.56% (inactive)	-4.57	3
CCC(=O)N1[C@H](C(=O)NCc2ccc(F)cc2)[C@@H](CO)[C@@H]2Cn3c(ccc(C4=CCCCC4)c3=O)[C@@H]21	2.81% (inactive)	-5.8	8.61
CN(C)C(=O)C[C@@H]1C[C@H]2c3cc(NC(=O)Nc4ccccc4F)ccc3O[C@H]2[C@@H](CO)O1	1.79% (inactive)	4.62	-2.83
CC=Cc1ccc2n(c1=O)C[C@@H]1[C@@H](CO)[C@H](C(=O)NCCC)[C@H]2N1C(=O)C1CC1 (mixture of isomers)	3.79% (inactive)	5.5	-1.71
C/C=C/c1ccc2c(c1)O[C@@H](CN(C)C(=O)c1ccccn1)[C@H](C)CN([C@@H](C)CO)S2(=O)=O	-2.65% (inactive)	3.66	-6.3
